Test [1] deals with Staphylococcus aureus. Conditions: Concentration 20 uM; ASSAY_TEST Inhibition of Bacterial Growth; detection method Absorption (OD600); MEDIA CAMHB; plate type 384well; NBS; CORNING #3640; time 18 hr.
For test [2], the system named is Escherichia coli. Particulars: Concentration 20 uM; ASSAY_TEST Inhibition of Bacterial Growth; detection method Absorption (OD600); MEDIA CAMHB; plate type 384well; NBS; CORNING #3640; time 18 hr.

Measured potencies and affinities stand elsewhere.

The term Inhibition denotes the change of the read-out against control, counted positive when it falls.

Consider `CCOc1ccc(OCC(=O)Nc2cc(C)cc(C)c2)cc1`, for which the Inhibition in test [1] is reported as 14.06%; in test [2], 3.81%.
Regarding `CCc1ccc(S(=O)(=O)Nc2cc(CN3CCN(CCC(C)C)CC3)ccc2C)cc1`, the Inhibition in test [1] is 21.02%; in test [2] it was 13.04%.
In the case of `CN1CCC(c2cc(-c3ccncc3)c(-c3ccc(F)cc3)[nH]2)CC1`, the Inhibition was -0.65% in test [1] and -2.15% in test [2].
Take `CNc1snc(C)c1C(=O)NCCOc1ccc(OC)cc1`: the figures for the Inhibition in test [1] and in test [2] were 18.31% and 5.8%, respectively.
As for `Nc1ncnc2c1c(Cc1cccc3ccccc13)nn2CC1CCNCC1`, the Inhibition is listed as -11.63% in test [1] and -7.67% in test [2].
For `Nc1nc(N)c2c3c(sc2n1)CN(Cc1ccccc1)CC3`, in that order: 15.72% and 6.81%.
For `COc1ccc(-c2nn(C(C)C)c3ncnc(N)c23)cc1OC`, in that order: 14.97% and -0.52%.
`CNC1C(OC2C(OC3C(O)C(O)C(NC(=N)N)C(O)C3NC(=N)N)OC(C)C2(O)C=O)OC(CO)C(O)C1O.CNC1C(OC2C(OC3C(O)C(O)C(NC(=N)N)C(O)C3NC(=N)N)OC(C)C2(O)C=O)OC(CO)C(O)C1O.O=S(=O)(O)O.O=S(=O)(O)O.O=S(=O)(O)O` (centres undefined): the Inhibition in test [1] is given as 2.48%; in test [2] it was 8.5%.
For `CC1=NN(c2nc3ccccc3s2)C(=O)C1Cc1cccc2ccccc12` (centres undefined), the figures for the Inhibition in test [1] and in test [2] were 69.16% and 0.69%, respectively.
For `CC(C)(C)OC(=O)N1CCN(c2nccc(-c3ccc(-c4ccc(Cl)cc4)s3)n2)CC1`, in that order: 15.85% and 9.45%.
On the same counts, the results for `O=C(Nc1c(O)cccc1-c1nc2c(C(=O)O)cccc2o1)c1cc(-c2ccccc2)on1` are 0.11% and -12.15%.
For `CNC(=O)c1nn(C)c2c1C(C)(C)Cc1cnc(Nc3ccc(N4CCN(C)CC4)cc3)nc1-2` [MILCICLIB], in that order: 15.75% and 10.4%.
For the compound `COc1ccc(C2=NCCN2)cc1-c1cn(-c2cccc(C3=NCCN3)c2)nn1.O=C(O)C(F)(F)F.O=C(O)C(F)(F)F`, the Inhibition is 20.97% in test [1] and 10.7% in test [2].
On the same counts, the results for `COc1ccc(Nc2ccccc2NC(=O)c2ccc(O)nc2)cc1` are 8.88% and -4.3%.
For `O=C(Nc1cnc2ccccc2c1)c1cccc(-n2cnnn2)c1`, in that order: 5.61% and -2.29%.
For the compound `COc1ccc2nc(C)cc(OCC(=O)NCc3ccccc3)c2c1`, the figures for the Inhibition in test [1] and in test [2] were 12.19% and 7.22%, respectively.
On the same counts, the results for `COc1ccc(-c2cncc3ccc(C(=O)NCCCn4ccnc4)nc23)cc1` are 13.71% and 12.75%.
On the same counts, the results for `Cc1cc(C)cc(COc2ccc3c(C)c(CCC(=O)O)c(=O)oc3c2C)c1` are 19.34% and 4.13%.
For `FC(F)(F)c1ccc(N(c2cccnc2)C2CCN(c3ccc(C(F)(F)F)cn3)CC2)cc1`, in that order: 14.25% and 5.86%.
Consider `COc1ccc(C2=NN(C3CCCCCC3)C(=O)C2(C)C)cc1OCCCCOc1ccc(-c2nn[nH]n2)cc1`, for which the Inhibition is 39.77% in test [1] and -0.89% in test [2].
For `O=C(c1ccc(NCCO)cc1)C1C[C@H]1c1ccc(Cl)cc1` (some centres undefined), in that order: 8.07% and -0.72%.
On to `CC(C)(C)n1nc(-c2ccccc2)c2c(N)ncnc21`, for which the values for the Inhibition in test [1] and in test [2] were 6.95% and -3.37%, respectively.
On to `N#Cc1ccc(-c2cnc(N)c(-c3ccc(C(N)=O)cc3)n2)cc1`, for which the Inhibition in test [1] is 16.7%; in test [2] it was 7.7%.
For `O=C(CN1CCOCC1)Nc1ccc2ncnc(Nc3ccc(OCc4cccc(F)c4)c(Cl)c3)c2c1`, in that order: 14.97% and 4.06%.
As to `COc1ccc(C2CC(c3cccs3)=NN2C(=O)c2ccco2)cc1OC` (centres undefined), the Inhibition in test [1] is 19.66%; in test [2], 11.75%.
On to `Cn1ncc2c(N3CCOCC3)nc(NCCc3c[nH]c4ccccc34)nc21` [TDR79432], for which the Inhibition in test [1] is reported as 12.92%; in test [2], -1.67%.
Take `OCCc1ccc(Nc2nccc(-c3nnc4ccccn34)n2)cc1`: the Inhibition in test [1] is on record as 21.71%; in test [2], 6.52%.
As for `CCOc1ccc(-c2nc(CNCCc3ccc(F)cc3)cs2)cc1`, the Inhibition in test [1] is recorded as 30.74%; in test [2] it was 7.75%.
As to `CS(=O)(=O)c1cccc(-c2cnc3[nH]cc(-c4ccc(CCC(=O)O)cc4)c3c2)c1`, the Inhibition in test [1] is 21.11%; in test [2], 7.22%.
For `CCOC(=O)c1noc(N)c1-c1ccccc1`, in that order: 31.41% and 11.39%.
For `Nc1cccnc1Nc1ccc(Cl)cc1`, in that order: 2.93% and -1.63%.
For `CC1CCCN(C(=O)C(C)Nc2cc(Cl)ccc2N2CCOCC2)C1` (centres undefined), in that order: 20.88% and 9.44%.
On to `c1ccc(Oc2ccc(-c3cncc(-c4ccc5[nH]ccc5c4)n3)cc2)cc1`, for which the results for the Inhibition in test [1] and in test [2] were 11.46% and 11.21%, respectively.
On the same counts, the results for `Cc1ccc(NC(=O)c2cc(S(=O)(=O)NC(C)(C)C)ccc2C)nc1` are 21% and 8.11%.
As to `COc1nc2ccc(Br)cc2cc1[C@@H](c1ccccc1)[C@@](O)(CCN(C)C)c1cccc2ccccc12.O=C(O)C(F)(F)F`, the Inhibition in test [1] amounted to 17.15%; in test [2] it was 2.08%.
For `FC(F)(F)c1cccc(-c2nc3c(NCc4ccncc4)nccc3[nH]2)c1`, in that order: 9.41% and 5.83%.
With `O=C(C1CCN(c2nnc(-n3cccc3)s2)CC1)N1CCC(Cc2ccccc2)CC1`, the Inhibition in test [1] came to 17.77%; in test [2], 6.98%.
On the same counts, the results for `Nc1ncc(-c2ccc(C(F)(F)F)nc2)cc1-c1ccc(C(F)(F)F)nc1` are 3.63% and 7.53%.
On the same counts, the results for `O=C(Nc1cccc(-c2ccc(NCCCN3CCCC3)nc2)c1)c1ccccc1` are 10.81% and 7.66%.
In the case of `COc1cc(C(F)(F)F)nc2ccc(C)c(N)c12`, the Inhibition came to 15.64% in test [1] and 5.11% in test [2].
For `Cc1ccc2nc(Cl)c(CNCc3cccs3)cc2c1`, in that order: 2.71% and -1.94%.
On the same counts, the results for `COc1ccc(-c2nc(-c3cccc(NC(=O)Cc4ccc(F)cc4)c3)no2)cc1OC` are 22.17% and 8.52%.
On to `CCOC(=O)c1cc(-c2csc(Nc3c(C)cc(C)cc3C)n2)on1`, for which the figures for the Inhibition in test [1] and in test [2] were 5.55% and 5.47%, respectively.
On the same counts, the results for `Cl.c1ccc(C[C@@H]2CN(c3nccc(Oc4ccc(-n5ccnc5)cc4)n3)CCN2)cc1` are 21.29% and 8.76%.
On the same counts, the results for `C[C@H](C(N)=O)N1CCCC[C@@H]1c1ccc(OCc2cccc(F)c2)cc1` are 12.73% and 2.14%.
For `FC(F)(F)c1nnc2ccc(Cl)nn12`, in that order: 14.72% and 1.56%.
`CCCn1nnc(NC(=O)COc2ccc(C3CCCCC3)cc2)n1`: the Inhibition in test [1] was 2.73%; in test [2], -2.31%.
For `COc1cc(OC)cc(C(=O)NCC2Cc3cc(Cl)cc(-c4ccncc4)c3O2)c1` (centres undefined), in that order: 16.01% and 10.63%.
For `Cc1cc(OCC(=O)Nc2ccc(C(C)C)cc2)n(C)c(=O)c1C#N`, in that order: 7.07% and 14.16%.
Regarding `Cc1ccccc1CN1CCC(O)(c2ccc(Cl)c(C(F)(F)F)c2)CC1`, the figures for the Inhibition in test [1] and in test [2] were 17.37% and 4.77%, respectively.
For `Cc1noc(C)c1COc1cccc(C(=O)N=c2[nH]cccc2C)c1`, in that order: 21.93% and 6.93%.
For `COc1ccc(-c2cc(NC(=O)c3ccc(F)cc3Cl)ccc2OC)cc1`, in that order: 17.79% and 8.24%.
`Cc1ccc2nc(C)c(-c3ccn(Cc4ccccc4)n3)n2c1`: the Inhibition in test [1] worked out at 13.47%; in test [2], 10.25%.
As to `O=C(NCc1nnc2n1CCCCC2)c1ccc(-c2ccc(F)cc2)o1`, the Inhibition in test [1] was determined as 15.64%; in test [2] it was 7.05%.
On the same counts, the results for `NS(=O)(=O)c1cccc(-c2ccc3ncc(N4CCOCC4)nc3c2)c1` are 16.94% and 14.17%.
For `COc1cncc(-c2cncc(N3CCN(c4ccncc4)CC3)n2)c1`, in that order: 18.85% and 13.61%.
For `O=C(OCc1ccccc1)N1CCC(c2cc(-c3ccncc3)c(-c3ccc(F)cc3)[nH]2)CC1`, in that order: 3.21% and 4.05%.
Regarding `O=C(NCCc1ccccc1)c1cc(-c2cccnc2)cnc1NCC1CC1`, the results for the Inhibition in test [1] and in test [2] were 6.31% and 1.84%, respectively.
For `Cc1cc2nc(NC(=O)C(C)(C)C)nc(Cl)c2n1Cc1ccc(Cl)cc1`, in that order: 7.77% and 0.73%.
On the same counts, the results for `CS(=O)(=O)c1ccc(C(=O)N(CC2CCCO2)c2nc3ccccc3s2)cc1[N+](=O)[O-]` (centres undefined) are 17.15% and 7.54%.
Consider `Cl.O[C@@H](c1cc(C(F)(F)F)nc2c(C(F)(F)F)cccc12)[C@H]1CCCCN1`, for which the Inhibition in test [1] is 45.36%; in test [2], 15.86%.
For `CC(C)(C)C(=O)N(CCCCCCN1C[C@H](O)[C@@H](O)[C@H](O)[C@H]1CO)C1CCCCCC1`, in that order: -1.36% and 4.68%.
For `O=C(NC1CC1)c1ccc(N2CCOc3ccc(Cl)cc32)s1`, in that order: 18.01% and 8.85%.
On the same counts, the results for `CC(Oc1cccc(Cl)c1)C(=O)Nc1ccc2oc(-c3ccncc3)nc2c1` (centres undefined) are 60.53% and 7.3%.
Consider `CC(C)(C)n1nc(Cc2cccc3ccccc23)c2c(N)ncnc21`, for which the Inhibition in test [1] was 2.05%; in test [2] it was -5.14%.
On to `Cc1nn2c(O)c3c(nc2c1-c1ccc(F)cc1)CCCC3`, for which the Inhibition in test [1] is on record as 17.1%; in test [2], 16.25%.
For `CCOc1ccccc1NC(C)C(=O)Nc1cc(C(F)(F)F)ccc1N1CCOCC1` (centres undefined), in that order: 15.12% and 7.27%.
For `Nc1ncnc2c1c(-c1cnc3ccccc3c1)nn2CC1CCNCC1`, in that order: 3.94% and -4.76%.
On the same counts, the results for `CCOc1ccc(-c2nc(NC(=O)CS(=O)(=O)c3ccccc3)sc2C)cc1` are 3.82% and -0.36%.
Take `Cc1ccc(C(=O)Nc2ccc(S(=O)(=O)O)c3cc(S(=O)(=O)O)cc(S(=O)(=O)O)c23)cc1NC(=O)c1cccc(NC(=O)Nc2cccc(C(=O)Nc3cc(C(=O)Nc4ccc(S(=O)(=O)O)c5cc(S(=O)(=O)O)cc(S(=O)(=O)O)c45)ccc3C)c2)c1` [SURAMIN]: the Inhibition in test [1] is 23.13%; in test [2], 7.96%.
With `O=C(NCCc1c[nH]c2ccccc12)c1cc2ccccc2oc1=O`, the Inhibition is recorded as 13.99% in test [1] and 9.41% in test [2].
For `O=C1COCc2ccc(Br)cc2N1Cc1ccc(C(F)(F)F)cc1`, in that order: 12.84% and 10.17%.

These data come from ChEMBL document CHEMBL4513149, “CO-ADD screening of MMV (CH) - MMV compounds” (2021).
